# Only some compounds are listed: those with a hit (about 18% of all), similar ones and a draw of the others.
# DT40 TDP1 no CPT = qHTS for Inhibitors of human tyrosyl-DNA phosphodiesterase 1 (TDP1): qHTS in cells in absence of CPT | DT40 Tdp1-/- hTDP1 cells, no CPT, ATP luminescence, 48 h | Potency, µM (series often up to 46.2 µM), without a hit: at the top dose activity change, negative = growth inhibition, usual class: inhibitors | 420,000 tested, 15% active | AID 686978, 2013; further: potency means the concentration at half of the fitted maximal effect; nearly all actives have a fitted effect of over 55% in size
#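 Growth kinetics read by CellTiter-Glo luminescence after ≥48 hr at 37 °C. Cells: DT40 Tdp1-/- stably carrying human TDP1, 400 per well, compound exposure in the absence of CPT (DMSO vehicle).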
# RORg inh = ROR gamma (mouse) transcription inhibition; P51450; Drosophila S2 Gal4-RORgamma UAS-luciferase reporter, 20 h; Potency, µM (titrated, usually from 53.6 µM), for the others: top-dose activity change, negative = inhibition, hits mostly inhibitors; 310,000 tested, 5.4% active; AID 2551; further: potency means the concentration at half of the fitted maximal effect; nearly all actives have a fitted effect of over 60% in size
# Target sequence (P51450 whole entry, looked up, the tested form may be a part): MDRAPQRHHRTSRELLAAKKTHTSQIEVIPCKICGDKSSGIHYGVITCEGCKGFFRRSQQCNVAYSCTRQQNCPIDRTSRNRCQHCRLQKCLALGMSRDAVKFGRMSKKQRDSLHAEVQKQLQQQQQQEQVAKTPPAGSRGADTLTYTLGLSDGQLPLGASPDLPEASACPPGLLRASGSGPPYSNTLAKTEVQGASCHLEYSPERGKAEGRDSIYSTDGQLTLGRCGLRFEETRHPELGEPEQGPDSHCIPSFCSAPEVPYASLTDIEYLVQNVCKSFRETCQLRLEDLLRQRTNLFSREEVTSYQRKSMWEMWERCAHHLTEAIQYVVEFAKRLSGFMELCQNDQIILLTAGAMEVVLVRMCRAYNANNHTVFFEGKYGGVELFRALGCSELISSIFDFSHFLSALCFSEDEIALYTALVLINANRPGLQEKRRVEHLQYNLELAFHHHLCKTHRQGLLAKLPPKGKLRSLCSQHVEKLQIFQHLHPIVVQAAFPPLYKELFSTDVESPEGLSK
#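 ROR gamma transcriptional activity was tracked as Gal4-UAS luciferase output in stably transfected Drosophila Schneider cells, with compound added 1 hr before 700 uM copper sulfate induction and a 20 hr ambient-temperature incubation.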
# IL-1B inflam inh = blocks inflammasome-driven IL-1 beta release | THP-1 LPS/ATP IL-1B secretion, AlphaLISA, 16 h; hits give low values | activity change, % at 57.5 µM | 360,000 tested, 4.7% active | AID 743279; in the data active means activity change below about -50%; inconclusive means mostly about -30% to -49%
#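 Secreted IL-1B measured by AlphaLISA bead assay after 16 h compound exposure of THP-1 cells; compounds (final up to 57.5 uM) added 1 h before LPS (250 ng/mL) and ATP (1.25 mM) stimulation; lower signal means less secretion.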
# LDHA block = LDHA (human) enzyme inhibition | P00338 | purified LDHA, NADH/diaphorase-resazurin fluorescence; hits give low values | activity change, % (values are at about 110 or 230 µM) | 480,000 tested, 0.15% active | AID 1347041; in the data active means activity change below about -30%; inconclusive means mostly about -25% to -30%;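 further: plate controls were DMSO wells for no effect and wells without enzyme for full effect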
#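 Remaining NADH was detected by diaphorase (0.133 mg/mL) converting 37 µM resazurin to fluorescent resorufin, read at 0 and 20 minutes. The preceding 5-minute room-temperature reaction used 2 nM LDHA, 0.2 mM sodium pyruvate and 0.06 mM NADH at pH 7.4.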
# DT40 TDP1 CPT = DT40-hTDP1 cell growth loss with CPT; chicken DT40 Tdp1-/-;hTDP1 cells + 20 nM CPT, ATP luminescence, 48 h; Potency, µM (highest dose often 46.2 µM), for the others: at the top dose activity change, negative = growth inhibition, hits mostly inhibitors; 420,000 tested, 12% active; AID 686979; further: potency means the concentration at half of the fitted maximal effect; nearly all actives have a fitted effect of over 55% in size
#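 Cell growth measured by CellTiter-Glo luminescence after a minimum 48 h, 37 C compound exposure with 20 nM CPT in Tdp1-knockout DT40 cells stably expressing hTDP1, seeded 400/well; qHTS titration format.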
# VP16 counter = counter-screen for ROR gamma inhibitors: Gal4-VP16 reporter. Drosophila S2 Gal4-VP16 UAS-luciferase, luminescence, 20 h. Potency, µM (doses to about 53.6 µM), for the others: top-dose activity, negative = inhibition, actives largely listed as inhibitors. 310,000 tested, 3.5% active. AID 2546;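 further: Gal4-VP16 expression switched on by copper sulfate through the metallothionein promoter; potency means the concentration at half of the fitted maximal effect; nearly all actives have a fitted effect of over 50% in size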
# Numbers without * were called inactive; u = inconclusive; x = no result shown; [ ] = another dose, or the depositor's remark. Unless noted, the call rests on the fitted dose curve; in most records, active means well fitted curve in the direction sought with a large enough effect; inconclusive means small, poorly fitted or top-dose-only effect, or another doubt; inactive means no such curve, though single readings can be large; an effect the other way counts as inactive or inconclusive. Unless noted, on the % scale 0 is the no-effect control and ±100 the full control effect.
SMILES,DT40 TDP1 no CPT,RORg inh,IL-1B inflam inh,LDHA block,DT40 TDP1 CPT,VP16 counter
O=C1c2cccc(OCC(=O)N3CCCc4ccccc43)c2CCN1Cc1ccc(Br)cc1,18µM*,u,-22,-10,18µM*,-28%
CCn1c(N2CCN(C(=S)Nc3ccc(OC)cc3)CC2)nc2ccccc21,15µM*,-9%,-20,-7,15µM*,23%
CCC1CN(C(=O)N2CCC(C(=O)NCc3ccccc3OC)CC2)c2ccccc2O1 (configuration not stated),u,43%,-1,1,u,10%
CC(c1ccon1)N(C)Cc1cn(Cc2ccccc2)nc1-c1ccc2c(c1)OCO2 (configuration not stated),u,0%,-29,6,18µM*,-19%
C[N+](C)(N)CC(=O)[O-],x,x,x,5,x,x
CCc1ccc(NS(=O)(=O)c2ccc3[nH]c4c(c3c2)CCCCCC4)cc1,u,x,x,-4,u,x
COc1ccc(C)cc1NC(=O)Cn1c(=O)oc2cc(S(=O)(=O)N3CCCCC3)ccc21,15µM*,x,x,-10,u,x
CC(C)(C)c1ccc2c(c1)Oc1cc(C(C)(C)C)ccc1OCCOCCOCCO2,x,x,x,2,x,x
O=c1c2ccccc2c(-c2ccccc2)nn1Cc1nc(-c2ccc(Br)cc2)no1,x,x,x,-2,x,x
Cc1ccc(S(=O)(=O)N2CCCCC2)cc1NC(=O)c1ccc2c(=O)n3c(nc2c1)CCCCC3,x,41%,x,x,x,-2%
O=C(CN1C(=O)/C(=C/c2ccccc2F)SC1=S)NC1C=CS(=O)(=O)C1 (configuration not stated),-13%,38%,-50*,-7,-3%,-9%
CC1C(=O)N(Cc2cn(CCC3OCCO3)nn2)CCS(=O)(=O)N1Cc1ccc(-c2cccc(N(C)C)c2)cc1 (configuration not stated),16µM*,x,-6,5,9.2µM*,x
Cc1cccc(C)c1NC(=O)CCc1c[nH]c2ccccc12,x,x,x,-11,x,x
CCC1=C(c2ccc(C)cc2)S(=O)(=O)N=C1N1CCC(C(=O)NCc2ccc(C)cc2)CC1,u,x,x,-17,u,x
Cc1ccccc1-n1c(-c2ccoc2C)n[nH]c1=S,u,10µM*,37,-3,u,u
CN(C)c1ccc(-c2csc(C(O)c3ccc(F)cc3)n2)cc1 (configuration not stated),u,x,-19,-4,u,x
C#CCNC(=O)Nc1ccc(C)cc1,x,x,x,1,x,x
Cc1ccc2nc(-c3cccc(Br)c3)c(Cc3ccccc3)n2c1,u,x,-1,-7,26µM*,x
COc1ccc(NC(=O)CN2CCCN(S(=O)(=O)c3ccc(Br)cc3)CC2)c(OC)c1,23µM*,x,x,-6,u,x
O=C1c2ccccc2CCC12OC2c1ccncc1 (configuration not stated),2.9µM*,x,-20,7,-16%,x
CCOC(=O)c1cnc2ccc(OCC)cc2c1Nc1ccccc1OCC,x,x,x,1,x,x
O=C(NCCc1ccccc1)c1ccc(-c2ccc(F)cc2)o1,-6%,11%,-54*,-6,3%,1%[10 µM]
O=C(CCSc1ccc(Cl)cc1)Nc1nc2c(s1)CCC2,x,x,x,13,x,x
O=C(OCc1ccccc1)N1CCC2CC1c1ccc(N3CCOCC3)cc12 (configuration not stated),u,x,-3,-18,u,x
CCOc1ccc(-n2c(-c3ccccc3)c[nH]c2=S)cc1,u,2µM*,23,-1,u,5.6µM*
SMILES,DT40 TDP1 no CPT,RORg inh,IL-1B inflam inh,LDHA block,DT40 TDP1 CPT,VP16 counter
COc1ccc(CCNC(=O)c2cc(=O)c3cc(C)ccc3o2)cc1OC,21µM*,u,24,2,u,-21%
c1ccc(-c2nc(C34CC5CCC(CC(C5)C3)C4)cs2)cc1,x,x,x,11,x,x
C(=C\c1ccc2ccccc2n1)/c1cccnc1,16µM*,x,x,-4,22µM*,x
CCCN1C(=O)c2ccccc2NC1c1ccc(OC)c(COc2cccc(C)c2C)c1 (configuration not stated),16µM*,x,x,1,u,x
Fc1ccccc1CN1CCC(NCC2CNc3ccnn3C2)CC1 (configuration not stated),x,x,x,3,x,x
Cc1cccc(NC(=O)/C=C/c2cccs2)c1C,x,x,x,12,x,x
CN(c1ccccc1)S(=O)(=O)c1ccc(NC(=O)c2nc(S(C)(=O)=O)ncc2Cl)cc1,0.58µM*,6.3µM*,-96*,-4,0.65µM*,2.8µM*
CC1=C(C(=O)c2ccccc2)C(c2ccc(Br)cc2)NC(=O)N1 (configuration not stated),x,x,x,-21,x,x
CCc1nnc(C(=O)Nc2cccc(C(=O)N3CCOCC3)c2)s1,x,x,x,4,x,x
Cc1cccc(N2CCN(c3ncnc4c3nc3n4CCCCC3)CC2)c1C,u,x,x,-6,26µM*,x
O=C(CN1CCN(C(=O)c2ccco2)CC1)Nc1c2c(nc3c1CCC3)CCCC2,-29%,-17%,-7,-35*,-28%,-1%
CC1=CC2=C(OC1N(C)C)c1cccc3cccc(c13)C2=O (configuration not stated),u,8.9µM*,-10,-1,-28%,u
Cc1ccc(/C(N)=N/OC(=O)c2cccc(Cn3cc(C(F)(F)F)ccc3=O)c2)cc1,18µM*,-25%,-68*,-1,u,u
COc1cc(O)ccc1-c1nc2cc(C)ccn2c1Nc1ccccc1C,26µM*,x,x,3,13µM*,x
Cc1cc(NC(=O)COc2ccc3c(C)c(C)c(=O)oc3c2)no1,8%,x,-7,-8,0%,x
CCCC(=O)NC(NC(=S)Nc1ccc(N=Nc2ccccc2)cc1)C(Cl)(Cl)Cl (configuration not stated),5.2µM*,u,u,-11,5.2µM*,u
Cn1ccnc1C1CCCCN1Cc1nc(Cc2cccc(C(F)(F)F)c2)no1 (configuration not stated),u,7.1µM*,10,4,-21%,u
CCOC(=O)c1sc2c(c1C)c(=O)n(CCO)c(=O)n2Cc1ccccc1,16µM*,0%,-1,-3,15µM*,-5%
CC(=O)NC(=S)Nc1ccc(NC(=S)NC(=O)/C=C/c2ccco2)cc1,u,u,62,6,-16%,-16%
CCCCOc1ncnc2c1[nH]c1ccc(OC)cc12,u,-10%,23,-1,u,6%
Cc1cccc(NCc2nc3ccccc3n2C)c1,-6%,-19%,5,-1,-7%,-4%
